Each structure is given as a SMILES string. Several values for one entry are separate records, joined by “and”; a condition that tells them apart may be missing. Identical values can stand only once.

The target in one assay is Mitogen-activated protein kinase 1 (Homo sapiens) (UniProt P28482). Particulars: at 1 µM.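 Also: values are mean inhibition, from the GSK PKIS collection.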
Chain of Mitogen-activated protein kinase 1 (Homo sapiens) (P28482 whole entry): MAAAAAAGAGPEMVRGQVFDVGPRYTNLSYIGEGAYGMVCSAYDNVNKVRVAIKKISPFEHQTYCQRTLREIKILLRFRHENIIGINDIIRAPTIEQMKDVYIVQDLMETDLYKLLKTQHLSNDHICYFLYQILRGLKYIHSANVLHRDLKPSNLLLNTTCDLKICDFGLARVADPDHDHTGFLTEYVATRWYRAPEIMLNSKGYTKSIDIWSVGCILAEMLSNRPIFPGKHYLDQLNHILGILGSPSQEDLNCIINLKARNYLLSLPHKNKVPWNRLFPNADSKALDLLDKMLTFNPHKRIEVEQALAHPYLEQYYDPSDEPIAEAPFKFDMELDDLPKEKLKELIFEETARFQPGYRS
As for `c1ccc(-c2n[nH]cc2-c2ccnc(-c3ccc(OCCn4ccnc4)cc3)c2)nc1`, the inhibition came to 1.52%.

Regarding `c1cnn2ncc(-c3ccnc(NCCCN4CCOCC4)n3)c2c1`, the inhibition came out at 4.35%.

Regarding `CN1CCC(n2cnc(-c3ccc(F)cc3)c2-c2ccnc(NCCO)n2)CC1`, the inhibition turned out to be 6.12%.

In the case of `COc1cc(N2CCN(C(C)C)CC2)ccc1Nc1nc(Nc2cccc3ncccc23)c2cc[nH]c2n1`, the inhibition was -0.36%.

With `COc1ccc(Nc2ncc(-c3ccccc3)o2)cc1OC`, the inhibition worked out at 1.54%.

For `CC1=C(C(=O)Nc2ccc3[nH]nc(C)c3c2)C(c2ccc(C(F)(F)F)cc2)CC(=O)N1` (configuration not stated), the inhibition was 35.1%.

In a further assay the target is Mitogen-activated protein kinase 3 (Homo sapiens) (UniProt P27361). The following applies: at 0.1 µM.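 Also: each value is a mean inhibition figure.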
Chain of Mitogen-activated protein kinase 3 (Homo sapiens) (P27361 whole entry): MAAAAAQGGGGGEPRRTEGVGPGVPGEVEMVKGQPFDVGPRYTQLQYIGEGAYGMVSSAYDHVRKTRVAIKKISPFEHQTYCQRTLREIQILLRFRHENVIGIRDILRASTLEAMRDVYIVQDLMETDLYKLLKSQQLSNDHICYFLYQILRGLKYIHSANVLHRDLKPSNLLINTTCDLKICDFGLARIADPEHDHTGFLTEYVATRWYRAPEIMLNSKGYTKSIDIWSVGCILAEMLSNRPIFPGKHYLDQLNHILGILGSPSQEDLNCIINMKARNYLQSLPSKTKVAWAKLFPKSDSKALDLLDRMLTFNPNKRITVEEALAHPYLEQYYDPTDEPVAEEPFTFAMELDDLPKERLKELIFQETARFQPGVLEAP
Consider `CNC(=O)c1ncccc1Nc1nc(Nc2cc3c(cc2OC)CCCN3C(=O)CN(C)C)nc2[nH]ccc12`, for which the inhibition was determined as 2.44%.

In the case of `Cc1ccc(-c2cc3c(NC(=O)C4CC4)ncnc3o2)cc1`, the inhibition came out at 3%.

As for `CNC(=O)c1sc(-n2cnc3cc(OC)c(OC)cc32)cc1OCc1ccccc1C(F)(F)F`, the inhibition amounted to 3.11%.

For `O=C(O[C@H]1CN[C@H](C#Cc2cc3ncnc(Nc4ccc5c(ccn5Cc5cc(F)ccc5F)c4)c3s2)C1)N1CCOCC1`, the inhibition amounted to 4.98%.

Regarding `CN1CCN(Cc2ccc(-c3cc4ncnc(Nc5ccc(OCc6cccc(F)c6)c(Cl)c5)c4s3)o2)CC1`, the inhibition was 2.39% and 7.04%.

`CCn1c(-c2nonc2N)nc2cncc(C(=O)NCCNC)c21`: the inhibition worked out at 6.22%.

On to `CCS(=O)(=O)c1ccc(OC)c(Nc2ncc(-c3cccc(F)c3)o2)c1`, for which the inhibition was determined as 4.68%.

For `COC(=O)Nc1nc2cc(Oc3ccc(NC(=O)Nc4ccccc4)cc3)ccc2[nH]1`, the inhibition was 4.71%.

For `COc1c(C(N)=O)cc(-c2ccc(Cl)cc2)cc1-c1ccc(S(N)(=O)=O)cc1`, the inhibition came out at 4.58%.

Consider `CC1(C)CC(n2cnc(-c3ccc(F)cc3)c2-c2ccnc(N)n2)CC(C)(C)N1`, for which the inhibition was 0.44%.

Regarding `CCCNc1cccc(-n2ncc3c(N/N=C/c4ccncc4)ncnc32)c1`, the inhibition was 1.28%.

`CN(c1ccc(NC(=O)NCCN2CCOCC2)cc1)c1ccnc(Nc2ccc(CS(C)(=O)=O)cc2)n1`: the inhibition was 4.06%.

With `CCOc1ccc2c(-c3ccnc(Nc4cc(OC)cc(C(F)(F)F)c4)n3)cnn2n1`, the inhibition was found to be 0.36%.

Take `COc1cccc(-n2ncc3c(N/N=C/c4ccc(C(=O)NCCN(C)C)cc4)ncnc32)c1`: the inhibition is 3.11%.

For the molecule `COc1ccc(-c2nn3ncccc3c2-c2ccnc(Nc3ccc(F)c(F)c3)n2)cc1`, the inhibition came out at 3.11%.

Regarding `Cc1c2ccc(N(C)c3ccnc(Nc4cccc(S(N)(=O)=O)c4)n3)cc2nn1C`, the inhibition is 5.75%.

Turning to `N#Cc1cccc(Nc2ncc(-c3ccccc3)o2)c1`, the inhibition came out at 2.87%.

Regarding `CC1=C(C(=O)Nc2ccc3[nH]ncc3c2)C(c2ccc(F)cc2)N=C(c2ccc(C(F)(F)F)nc2)N1` (configuration not stated), the inhibition is 1.81%.

As to `NS(=O)(=O)c1ccc(N/N=C2\C(=O)Nc3cccc(CCc4ccncc4)c32)cc1`, the inhibition is -0.55%.

Turning to `O=C(O[C@H]1CN[C@H](C#Cc2cc3ncnc(Nc4ccc5c(cnn5Cc5ccccc5)c4)c3s2)C1)N1CCOCC1`, the inhibition was -0.77%.

As for `CS(=O)(=O)Nc1ccc(-c2cc(-c3ccccc3)cc(C(N)=O)c2N)cc1`, the inhibition came out at 2.82%.

Consider `FC(F)(F)CNc1nccc(-c2cnn3ncccc23)n1`, for which the inhibition is 1.95%.

Turning to `CS(=O)(=O)CCNCc1ccc(-c2ccc3ncnc(Nc4ccc(OCc5ccccc5)cc4)c3c2)o1`, the inhibition was determined as 2.1%.

Consider `CN(C)CCNC(=O)Nc1ccc(N(C)c2ccnc(Nc3ccc(CS(C)(=O)=O)cc3)n2)cc1`, for which the inhibition is 2.98%.

Consider `NC(=O)c1ccc2c(-c3ccnc(NCCCO)n3)c(-c3ccc(F)cc3)nn2c1`, for which the inhibition stood at 4.06%.

In the case of `c1ccc(-c2n[nH]cc2-c2ccnc(-c3ccc(OCCn4ccnc4)cc3)c2)nc1`, the inhibition stood at 0.3%.

As to `c1cnn2ncc(-c3ccnc(NCCCN4CCOCC4)n3)c2c1`, the inhibition stood at 2.48%.

Regarding `CN1CCC(n2cnc(-c3ccc(F)cc3)c2-c2ccnc(NCCO)n2)CC1`, the inhibition came to 3.9%.

For the molecule `COc1cc(N2CCN(C(C)C)CC2)ccc1Nc1nc(Nc2cccc3ncccc23)c2cc[nH]c2n1`, the inhibition was -2.04%.

For `COc1ccc(Nc2ncc(-c3ccccc3)o2)cc1OC`, the inhibition was 1.12%.

In the case of `CC1=C(C(=O)Nc2ccc3[nH]nc(C)c3c2)C(c2ccc(C(F)(F)F)cc2)CC(=O)N1` (configuration not stated), the inhibition stood at 3.88%.
